Measurements as given in PubChem BioAssay (Tox21).
Results filed as inconclusive are left out. Calls of active or inactive are those of the source. Calls come from the whole dose curve; as a rule, active = well fitted curve in the direction sought with a large enough effect in the repeat runs; inconclusive = weak or mixed curves; inactive = no such curve, though single readings can be large; an effect the other way counts as inactive or inconclusive.

Columns and labels:
[1] = molecular target: Cytochrome P450 2D6 (Homo sapiens) (UniProt P10635); assay: Cytochrome P450 Family 2 Subfamily D Member 6 (CYP2D6) small molecule antagonists: luciferase reporter qHTS assay (AID 1671196); note: nearly all actives have a fitted effect of over 50% in size; note: potency is the fitted concentration of half-maximal effect; for activity change, negative = inhibition: series mostly up to about 120 µM
Sequence of Cytochrome P450 2D6 (Homo sapiens) (P10635 whole entry, looked up): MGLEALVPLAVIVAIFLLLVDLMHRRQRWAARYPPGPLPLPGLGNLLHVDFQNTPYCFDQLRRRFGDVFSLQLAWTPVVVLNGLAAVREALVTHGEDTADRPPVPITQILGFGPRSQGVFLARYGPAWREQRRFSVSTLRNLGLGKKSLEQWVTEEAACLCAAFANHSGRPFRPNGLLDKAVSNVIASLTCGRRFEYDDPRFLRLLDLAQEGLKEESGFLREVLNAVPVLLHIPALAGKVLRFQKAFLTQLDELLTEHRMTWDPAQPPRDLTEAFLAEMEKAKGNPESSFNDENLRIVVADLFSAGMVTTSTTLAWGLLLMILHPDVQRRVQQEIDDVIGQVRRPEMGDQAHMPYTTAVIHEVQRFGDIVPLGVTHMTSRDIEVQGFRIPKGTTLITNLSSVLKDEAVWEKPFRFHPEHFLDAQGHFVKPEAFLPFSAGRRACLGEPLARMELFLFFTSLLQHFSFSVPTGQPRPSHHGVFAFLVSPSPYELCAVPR
Method in brief: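 Test chemicals meet CYP2D6 plus proluciferin substrate (10 min, RT); NADPH regenerating solution then drives turnover for 1 h. Detection reagent halts the reaction; luminescence measured after 20 min.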

[2] = molecular target: Cytochrome P450 2C19 (Homo sapiens) (UniProt P33261); assay: Cytochrome P450 Family 2 Subfamily C Member 19 (CYP2C19) small molecule antagonists: luciferase reporter qHTS assay (AID 1671197); note: nearly all actives have a fitted effect of over 65% in size; note: potency is the fitted concentration of half-maximal effect; for activity change, negative = inhibition: series mostly up to about 120 µM
Sequence of Cytochrome P450 2C19 (Homo sapiens) (P33261 whole entry, looked up): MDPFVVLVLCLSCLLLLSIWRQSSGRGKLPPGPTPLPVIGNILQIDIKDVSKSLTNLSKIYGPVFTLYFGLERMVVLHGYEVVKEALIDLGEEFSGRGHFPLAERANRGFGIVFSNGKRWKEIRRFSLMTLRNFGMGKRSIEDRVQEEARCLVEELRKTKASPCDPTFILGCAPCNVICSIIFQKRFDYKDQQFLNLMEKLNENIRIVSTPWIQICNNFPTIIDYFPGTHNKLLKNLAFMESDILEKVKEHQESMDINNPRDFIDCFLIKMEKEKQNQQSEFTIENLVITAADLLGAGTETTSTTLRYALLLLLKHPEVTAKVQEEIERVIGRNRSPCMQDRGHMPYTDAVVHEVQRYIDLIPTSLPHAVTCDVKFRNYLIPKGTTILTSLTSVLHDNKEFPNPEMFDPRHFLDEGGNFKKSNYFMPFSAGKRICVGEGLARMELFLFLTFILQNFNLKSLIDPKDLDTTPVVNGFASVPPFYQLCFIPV
Method in brief: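 First, compounds are pinned into enzyme-substrate mix and held 10 min at room temperature. Second, NADPH regeneration solution is added and plates incubate 1 h at 37C. Third, detection reagent is added and luminescence read after 20 min.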

[3] = molecular target: Cytochrome P450 2C9 (Homo sapiens) (UniProt P11712); assay: Cytochrome P450 Family 2 Subfamily C Member 9 (CYP2C9) small molecule antagonists: luciferase reporter qHTS assay (AID 1671198); note: nearly all actives have a fitted effect of over 50% in size; note: potency is the fitted concentration of half-maximal effect; for activity change, negative = inhibition: series mostly up to about 120 µM
Sequence of Cytochrome P450 2C9 (Homo sapiens) (P11712 whole entry, looked up): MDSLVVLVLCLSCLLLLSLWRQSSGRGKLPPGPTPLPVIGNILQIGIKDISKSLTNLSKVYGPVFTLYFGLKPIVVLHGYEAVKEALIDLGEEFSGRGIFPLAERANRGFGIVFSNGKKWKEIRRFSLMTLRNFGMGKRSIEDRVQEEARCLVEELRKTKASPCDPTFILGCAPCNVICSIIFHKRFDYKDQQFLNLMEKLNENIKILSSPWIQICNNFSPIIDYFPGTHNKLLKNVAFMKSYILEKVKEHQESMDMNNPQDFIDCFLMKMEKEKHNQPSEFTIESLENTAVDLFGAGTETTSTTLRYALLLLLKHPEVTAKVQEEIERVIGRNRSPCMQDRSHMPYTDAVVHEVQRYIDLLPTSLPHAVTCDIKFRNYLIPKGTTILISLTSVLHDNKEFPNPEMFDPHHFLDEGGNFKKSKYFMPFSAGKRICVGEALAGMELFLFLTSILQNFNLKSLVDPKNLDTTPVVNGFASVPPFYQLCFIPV
Method in brief: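 Enzyme-substrate mix preincubated with compound 10 min at room temperature; reaction started with NADPH regeneration solution, 1 h 37C. Luminescent luciferin product read after 20 min detection reagent.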

[4] = molecular target: Cytochrome P450 1A2 (Homo sapiens) (UniProt P05177); assay: Cytochrome P450 Family 1 Subfamily A Member 2 (CYP1A2) small molecule antagonists: luciferase reporter qHTS assay (AID 1671199); note: nearly all actives have a fitted effect of over 50% in size; note: potency is the fitted concentration of half-maximal effect; for activity change, negative = inhibition: series mostly up to about 120 µM
Sequence of Cytochrome P450 1A2 (Homo sapiens) (P05177 whole entry, looked up): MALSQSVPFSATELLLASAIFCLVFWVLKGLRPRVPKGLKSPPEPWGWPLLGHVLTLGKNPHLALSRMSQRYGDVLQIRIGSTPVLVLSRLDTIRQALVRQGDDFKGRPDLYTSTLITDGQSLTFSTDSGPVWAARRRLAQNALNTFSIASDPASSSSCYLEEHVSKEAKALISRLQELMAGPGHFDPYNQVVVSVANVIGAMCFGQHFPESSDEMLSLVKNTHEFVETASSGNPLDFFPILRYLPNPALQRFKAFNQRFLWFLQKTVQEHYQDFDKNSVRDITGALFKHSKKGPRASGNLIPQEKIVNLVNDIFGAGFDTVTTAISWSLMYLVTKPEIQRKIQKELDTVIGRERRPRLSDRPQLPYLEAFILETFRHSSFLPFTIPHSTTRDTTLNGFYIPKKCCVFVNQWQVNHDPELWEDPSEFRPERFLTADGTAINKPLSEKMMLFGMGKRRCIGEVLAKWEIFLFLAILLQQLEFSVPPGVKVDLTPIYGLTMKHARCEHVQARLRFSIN
Method in brief: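 Steps: enzyme-substrate mix dispensed; test compounds and furafylline control pinned in; 10 min room temperature; NADPH regeneration solution added, 1 h; reaction stopped with luciferin detection reagent; luminescence read after 20 min.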

[5] = molecular target: Voltage-gated inwardly rectifying potassium channel KCNH2 (Homo sapiens) (UniProt Q12809); assay: Human Ether-a-go-go-Related Gene (hERG) channel small molecule antagonists: fluorescence cell-based qHTS assay (AID 1671200);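 note: hERG-expressing U2OS cells given a thallium stimulus after FluxOR II dye loading; series mostly up to about 77 µM; nearly all actives have a fitted effect of over 50% in size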
Sequence of Voltage-gated inwardly rectifying potassium channel KCNH2 (Homo sapiens) (Q12809 whole entry, looked up): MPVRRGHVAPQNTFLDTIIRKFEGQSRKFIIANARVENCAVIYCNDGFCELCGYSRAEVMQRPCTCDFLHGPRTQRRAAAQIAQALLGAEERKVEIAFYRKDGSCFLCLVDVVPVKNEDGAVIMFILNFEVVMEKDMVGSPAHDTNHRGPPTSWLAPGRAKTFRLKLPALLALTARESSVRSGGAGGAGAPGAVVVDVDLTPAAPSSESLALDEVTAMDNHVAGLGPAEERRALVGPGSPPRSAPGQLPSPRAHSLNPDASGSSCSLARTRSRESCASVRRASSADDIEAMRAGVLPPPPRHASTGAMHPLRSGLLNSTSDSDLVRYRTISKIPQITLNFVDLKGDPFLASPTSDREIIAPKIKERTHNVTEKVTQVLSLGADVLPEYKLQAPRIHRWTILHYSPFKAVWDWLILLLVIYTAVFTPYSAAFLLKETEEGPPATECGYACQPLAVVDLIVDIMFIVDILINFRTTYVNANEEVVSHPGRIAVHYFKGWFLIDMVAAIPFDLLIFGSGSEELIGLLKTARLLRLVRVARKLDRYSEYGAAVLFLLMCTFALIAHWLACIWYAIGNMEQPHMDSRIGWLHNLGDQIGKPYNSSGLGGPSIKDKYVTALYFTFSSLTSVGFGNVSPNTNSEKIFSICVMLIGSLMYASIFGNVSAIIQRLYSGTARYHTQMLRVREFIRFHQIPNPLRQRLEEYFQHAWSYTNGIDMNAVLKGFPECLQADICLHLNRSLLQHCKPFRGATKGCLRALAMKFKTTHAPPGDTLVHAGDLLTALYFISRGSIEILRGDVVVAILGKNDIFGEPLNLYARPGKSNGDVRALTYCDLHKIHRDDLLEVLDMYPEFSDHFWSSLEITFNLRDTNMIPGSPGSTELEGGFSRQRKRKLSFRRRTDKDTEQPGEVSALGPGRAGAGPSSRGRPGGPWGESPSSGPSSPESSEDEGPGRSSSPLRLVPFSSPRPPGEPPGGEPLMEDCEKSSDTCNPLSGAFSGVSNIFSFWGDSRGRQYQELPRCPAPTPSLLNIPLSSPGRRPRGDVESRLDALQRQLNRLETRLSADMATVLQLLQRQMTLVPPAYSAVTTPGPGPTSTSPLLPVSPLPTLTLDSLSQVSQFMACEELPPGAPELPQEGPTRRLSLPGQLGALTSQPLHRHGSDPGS
Method in brief: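 Fluorescence at 540 nm emission (480 nm excitation) was recorded kinetically for 2 min at 1-second intervals once the thallium-containing stimulus reached cells previously loaded with FluxOR II dye.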

[6] = molecular target: Cytochrome P450 3A4 (Homo sapiens) (UniProt P08684); assay: Cytochrome P450 Family 3 Subfamily A Member 4 (CYP3A4) small molecule antagonists: luciferase reporter qHTS assay (AID 1671201); note: nearly all actives have a fitted effect of over 50% in size; note: potency is the fitted concentration of half-maximal effect; for activity change, negative = inhibition: series mostly up to about 120 µM
Sequence of Cytochrome P450 3A4 (Homo sapiens) (P08684 whole entry, looked up): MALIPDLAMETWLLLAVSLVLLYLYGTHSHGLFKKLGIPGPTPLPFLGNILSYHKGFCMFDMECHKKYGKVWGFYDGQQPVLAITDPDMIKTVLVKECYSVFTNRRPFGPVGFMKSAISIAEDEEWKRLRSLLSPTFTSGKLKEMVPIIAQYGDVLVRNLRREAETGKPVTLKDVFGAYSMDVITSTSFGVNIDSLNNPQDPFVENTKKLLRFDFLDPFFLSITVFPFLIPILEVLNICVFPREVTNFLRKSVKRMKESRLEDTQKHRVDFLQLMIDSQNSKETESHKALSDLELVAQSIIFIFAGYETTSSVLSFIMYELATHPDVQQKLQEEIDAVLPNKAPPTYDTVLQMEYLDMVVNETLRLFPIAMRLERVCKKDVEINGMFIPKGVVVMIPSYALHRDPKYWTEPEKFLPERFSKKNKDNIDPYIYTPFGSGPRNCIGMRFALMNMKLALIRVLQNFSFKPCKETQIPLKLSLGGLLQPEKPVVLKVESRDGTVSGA
Method in brief: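 qHTS, 1536-well. CYP3A4 + proluciferin substrate, cpd 10 min RT → NADPH regen 1 h RT → detection reagent 20 min → luminescence (RLU). Ketoconazole positive control.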
% is set by controls: 0 for no effect and ±100 for the full control effect.

CCCC=O
inactive: Potency [1] | Potency [2] | Potency [3] | Potency [4] | Potency [5] | Potency [6]

OC1OC[C@@H](O)[C@H](O)[C@H]1O (some centres not stated)
inactive: Potency [1] | Potency [2] | Potency [3] | Potency [4] | Potency [5] | Potency [6]

CC(C)N1C(=O)c2ccccc2C1=O
active: Potency [4] 35.6 µM
inactive: Potency [1] | Potency [2] | Potency [3] | Potency [5] | Potency [6]

CCCCNc1ccccc1
inactive: Potency [1] | Potency [2] | Potency [3] | Potency [4] | Potency [5] | Potency [6]

CCC(=O)/C=C/c1ccc(OC)cc1
inactive: Potency [1] | Potency [5] | Potency [6]
active: Potency [2] 12.6 µM | Potency [3] 39.9 µM | Potency [4] 20 µM

CO[Si](CCCNCCC[Si](OC)(OC)OC)(OC)OC
inactive: Potency [1] | Potency [2] | Potency [3] | Potency [4] | Potency [5] | Potency [6]

COC(=O)CCCC(=O)O
inactive: Potency [1] | Potency [2] | Potency [3] | Potency [4] | Potency [5] | Potency [6]

CCO[Si](C)(OCC)OCC
inactive: Potency [1] | Potency [2] | Potency [3] | Potency [5]
active: Potency [6] 28.3 µM

CCCCCCCCCCCCCCCCCCOCC(O)CO (configuration not stated)
inactive: Potency [1] | Potency [2] | Potency [3] | Potency [5] | Potency [6]

O=C1OC(=O)c2cc([N+](=O)[O-])ccc21
inactive: Potency [2] | Potency [3] | Potency [5] | Potency [6]
active: Potency [1] 35.5 µM

FC(F)(F)C(F)(F)C(F)(F)C(F)(F)C(F)(F)C(F)(F)C(F)(F)C(F)(F)C(F)(F)C(F)(F)F
inactive: activity change, negative = inhibition [1] -5% [at 10.5 µM] | activity change, negative = inhibition [2] -6.18% [at 10.5 µM] | activity change, negative = inhibition [3] -5.26% [at 10.5 µM] | activity change, negative = inhibition [4] -15.3% [at 10.5 µM] | activity change, negative = inhibition [5] 1.96% [at 6.97 µM] | activity change, negative = inhibition [6] -3.38% [at 10.5 µM]

COc1cc(C(=O)N2CCOCC2)cc(OC)c1OC
inactive: Potency [1] | Potency [2] | Potency [3] | Potency [4] | Potency [6]

C1CCCCCCCCCCC1
inactive: activity change, negative = inhibition [1] -0.464% [at 23.6 µM] | activity change, negative = inhibition [2] -20.8% [at 23.6 µM] | activity change, negative = inhibition [3] -1.08% [at 23.6 µM] | Potency [4] | activity change, negative = inhibition [6] 3.28% [at 23.6 µM]

O=c1[nH]c(=O)n([C@H]2O[C@H](CO)[C@@H](O)[C@@H]2O)cc1/C=C\Br
inactive: Potency [1] | Potency [2] | Potency [3] | Potency [4] | Potency [5] | Potency [6]

CC(C)[N+](C)(C)CC(O)COc1cccc2ccccc12 (configuration not stated)
active: Potency [1] 4.36 µM
inactive: Potency [2] | Potency [3] | Potency [4] | Potency [6]

C=CC(=O)OCCCCCC
inactive: Potency [1] | Potency [2] | Potency [3] | Potency [4] | Potency [5] | Potency [6]

C=C(C)[C@H]1CC=C(C)CC1
active: Potency [1] 35.6 µM
inactive: Potency [2] | Potency [3] | Potency [5] | Potency [6]

CCCOc1ccccc1-c1nc2n[nH]nc2c(=O)[nH]1
inactive: Potency [1] | Potency [2] | Potency [3] | Potency [5] | Potency [6]

Fc1ccccc1-c1ccccc1
active: Potency [4] 40.8 µM
inactive: Potency [1] | Potency [2] | Potency [3] | Potency [5] | Potency [6]

C=C(C)C(=O)NCCCN(C)C
inactive: Potency [1] | Potency [2] | Potency [3] | Potency [5] | Potency [6]

CCC(C)OC(=O)N1CCCCC1CCO (configuration not stated)
active: Potency [2] 35.6 µM | Potency [3] 79.6 µM
inactive: Potency [1] | Potency [5] | Potency [6]

C/C=C1\C(=O)C[C@H]2[C@@H]3CCC4=CC(=O)CC[C@]4(C)[C@H]3CC[C@]12C
active: Potency [2] 6.2 µM | Potency [3] 15.6 µM
inactive: Potency [1] | Potency [4] | Potency [6]

CC(C)CCCC(C)NCCC(C)C (configuration not stated)
inactive: Potency [2] | Potency [3] | Potency [4] | Potency [6]
active: Potency [1] 1.23 µM

Nc1ccn(C2CO[C@H](CO)O2)c(=O)n1 (some centres not stated)
inactive: Potency [1] | Potency [2] | Potency [3] | Potency [4] | Potency [6]

C(=C(c1ccccc1)c1ccccc1)c1ccccc1
inactive: Potency [1] | Potency [6]
active: Potency [2] 5.03 µM | Potency [3] 5.03 µM | Potency [4] 35.6 µM

C=CCn1c(=O)n([C@@H]2O[C@H](CO)[C@@H](O)[C@H]2O)c2nc(N)[nH]c(=O)c21
inactive: Potency [1] | Potency [2] | Potency [3] | Potency [5] | Potency [6]

CC1CCN(CCCC(=O)c2ccc(F)cc2)CC1
inactive: Potency [3] | Potency [4] | Potency [6]
active: Potency [1] 0.246 µM | Potency [2] 34.7 µM

C=C(C)C1CC=C(C)C(O)C1 (configuration not stated)
inactive: Potency [1] | Potency [2] | Potency [3] | Potency [6]
active: Potency [4] 40.1 µM

O=C(O)Cc1cc(I)c(Oc2cc(I)c(O)c(I)c2)c(I)c1
active: Potency [3] 34.9 µM
inactive: Potency [1] | Potency [2] | Potency [4] | Potency [6]

Cc1cc(C)c(NC(=O)CN(CC(=O)O)CC(=O)O)c(C)c1Br
inactive: Potency [1] | Potency [2] | Potency [3] | Potency [4] | Potency [6]

CCCCc1ccc2cccc(S(=O)(=O)O)c2c1
inactive: Potency [1] | Potency [2] | Potency [5] | Potency [6]
active: Potency [3] 37.3 µM

OCC(CO)(CO)COCC(CO)(CO)CO
inactive: Potency [1] | Potency [2] | Potency [3] | Potency [5] | Potency [6]

COc1cc(C)cc(O)c1
inactive: Potency [1] | Potency [2] | Potency [3] | Potency [5] | Potency [6]
active: Potency [4] 35.6 µM

Cc1cc(C)cc(OCC2CNC(=O)O2)c1 (configuration not stated)
inactive: Potency [1] | Potency [2] | Potency [3] | Potency [5] | Potency [6]
